The source of these data is PubChem BioAssay (NCATS).

Values joined by “and” are separate entries in the source; they are usually repeats but may differ in a detail not shown here. Equal entries are not always repeated. Records with an inconclusive call do not appear. Active and inactive are the calls of the source. Unless noted, calls follow the shape of the dose curve; as a rule, active = well fitted curve in either direction with a large enough effect (not every such curve was filed as active); inconclusive = small, poorly fitted or top-dose-only effect, or another doubt; inactive = flat fitted curve, though single readings scatter.

Test [1] is described as follows: AP1 Signaling Pathway (AID 357).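 Also: ME-180 reporter cells stimulated with EGF at its EC50 level; % is scaled to controls: 0 for no effect and ±100 for the full control effect.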 To be noted: ME-180 AP-1-bla reporter, EGF-induced, beta-lactamase ratio, 5 h; at 7.69 µM (top of the series) unless noted. In short, it runs like this:
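Read-out was the 460nm/530nm emission ratio (excitation 405nm) after CCF4 loading for 2.5 hours at room temperature. Cells carried an AP-1-driven beta-lactamase reporter, were stimulated with EC50 EGF plus compound for 5 hours, and AC50 values came from titrations.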

Test [2] in a line: NFAT Signaling Pathway (AID 444).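 Also: carbachol stimulus at about its EC50 of 1 µM final; % is scaled to controls: 0 for no effect and ±100 for the full control effect.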 To be noted: Jurkat NFAT-bla M1, carbachol, beta-lactamase ratio, 5 h; at 7.69 µM (top of the series) unless noted. An outline of the steps:
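Jurkat cells with NFAT-driven β-lactamase reporter and co-expressed M1 receptor, stimulated with carbachol (final 1 uM, ~EC50), compound titration, 5 h at 37 °C. CCF4 loaded 1 h at RT; 460/530 nm ratio gave %activity and AC50.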

Test [3] can be described thus: Stat Signaling Pathway (AID 446).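 Also: ME-180 cervical cancer cells given 40 pM IL-6 alongside compound; SIE-controlled beta-lactamase reporter measured as 460/530 nm FRET emission ratio; % is scaled to controls: 0 for no effect and ±100 for the full control effect.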 The conditions noted are these: ME-180 SIE beta-lactamase reporter, IL-6 stimulated, 5 h; at 7.69 µM (top of the series) unless noted. In short, it runs like this:
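Reporter line: ME-180 cervical carcinoma, SIE-beta-lactamase. Treatment: compound with 40 pM IL-6, 5 hrs, 37 C, in low-serum OPTI-MEM with 10 mM HEPES pH 7.3. Detection: 460/530 nm fluorescence.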

Test [4] deals with Glucocorticoid receptor (Homo sapiens) (UniProt P04150). Kind of test: GR-GFP Redistribution (AID 450;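 active = compounds whose dose series gives a full or clear partial fitted curve of increased nuclear translocation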; also: potency is read from the fitted curve at half-maximal effect). The conditions noted are these: U2OS GR-GFP nuclear translocation, laser cytometry, 2 h.
The target is the same in test [5]. Kind of test: GR-EFC Redistribution (AID 451; calls by dose curve; also: potency is read from the fitted curve at half-maximal effect). The conditions noted are these: CHO-K1 GR-EFC translocation, beta-gal luminescence, 2 h. An outline of the steps: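 CHO-K1 cells expressing nuclear EA and GR-ED fragments of b-gal; compounds titrated up to 46 uM final, 2 h at 37 C. GR nuclear translocation read as complemented b-gal luminescence after 1 h RT detection.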

The target in test [6] is Mitogen-activated protein kinase 10 (Mus musculus) (UniProt Q61831). As to the kind of experiment: JNK3 AlphaScreen Assay (AID 530).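 Also: kinase came from lysate of stimulated human HepG2 cells; signal reports phosphorylation of biotinylated GST-cJun 1-79 at Ser73 with 10 µM ATP; % is scaled to controls: 0 for no effect and ±100 for the full control effect.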 An outline of the steps:
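qHTS format: compounds tested as titrations against IL-1beta/TNF-alpha-activated HepG2 lysate JNK3 with biotin-GST-cJun substrate and 10 uM ATP at room temperature. Loss of anti-phospho-cJun AlphaScreen signal indicates inhibition.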

The target of test [7] is 3',5'-cyclic-AMP phosphodiesterase 4B (Homo sapiens) (UniProt Q07343). As to the kind of experiment: qHTS Assay for Inhibitors of PDE-IV (AID 607; active = well fitted activation curve with a large enough effect in the main read-out, with a control signal flat, not every such curve was filed as active; also: % of control where 0% means no effect). An outline of the steps: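 Cell-based read-out of cAMP via a modified cyclic nucleotide-gated channel and membrane potential dye (535/590 nm) in HEK293 cells expressing PDE4 endogenously. Compounds tested up to 22.9 uM final; 100 uM RO 20-1724 reference.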

The nature of test [8]: qHTS Assay for Lipid Storage Modulators (AID 1519; calls by dose curve). To be noted: Drosophila S3 cells, BODIPY lipid droplet/cell ratio, laser cytometry, cells loaded with oleic acid. In short, it runs like this:
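Cells seeded at 5,000 per well were treated with compounds over a concentration series and loaded with oleic acid (400 uM, as added). Lipid droplet fluorescence (488 nm excitation, 500-530 nm channel) was read by laser-scanning cytometry and normalized to 20 uM Triacsin C.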

For test [9], the target named is Ubiquitin carboxyl-terminal hydrolase 1 (Homo sapiens) (UniProt O94782). As to the kind of experiment: Inhibitors of USP1/UAF1: Pilot qHTS (AID 504865; active = well fitted curve in the direction sought with a large enough effect; an effect the other way counts as inactive or inconclusive;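 also: rhodamine fluorescence freed from ubiquitin-rhodamine substrate followed over time; top concentration of the series differs between compounds; % is scaled to controls: 0 for no effect and ±100 for the full control effect; nearly all actives have a fitted effect of over 35% in size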). In short, it runs like this:
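Enzyme-free wells gave the negative control, while test wells held 1nM USP1/UAF1 preincubated with compound for 15 min at room temperature. Ub-Rho at 150nM final started the reaction, and fluorescence at 480/540 nm was recorded kinetically.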

The target of test [10] is Lysosomal acid glucosylceramidase (Homo sapiens) (UniProt P04062). Kind of test: Glucocerebrosidase-p2 (AID 348; in the data active = potency below about 10 µM; also: potency is read from the fitted curve at half-maximal effect). The conditions noted are these: purified GBA, blue fluorogenic substrate, 40 min. An outline of the steps:
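Compounds titrated from 0.6 nM upwards against 0.2 nM enzyme in pH 5.9 citric acid/KH2PO4, taurocholate, tween-20; blue fluorogenic substrate 80 uM, 40 min room temperature, stopped and read Ex 365/Em 440 for AC50.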

Test [11] deals with Dual specificity protein kinase CLK4 (Homo sapiens) (UniProt Q9HAZ1). Kind of test: qHTS Assay for Inhibitors of CDC-like Kinase 4 (ADP-Glo Assay) (AID 1771; active = well fitted curve in the direction sought with a large enough effect; an effect the other way counts as inactive or inconclusive; also: potency is read from the fitted curve at half-maximal effect; nearly all actives have a fitted effect of over 70% in size). An outline of the steps: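 Kinase reaction: Clk4 at 25 nM, RS repeat peptide substrate at 100 uM, ATP at 1 uM, 1 hr, room temperature. Product ADP detected as luciferase signal via ADP-Glo.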
For test [12], the target named is Cytochrome P450 3A4 (Homo sapiens) (UniProt P08684). As to the kind of experiment: qHTS Assay for Inhibitors and Substrates of Cytochrome P450 3A4 (AID 884; active = well fitted curve in the direction sought with a large enough effect; an effect the other way counts as inactive or inconclusive; also: % is scaled to controls: 0 for no effect and ±100 for the full control effect; nearly all actives have a fitted effect of over 50% in size). An outline of the steps: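 20 nM human CYP3A4 with 25 uM Luciferin-PPXE (at KM) in 200 mM KPO4, preincubated 10 min with compound; NADPH regeneration started a 60 min RT reaction. Luciferin detected by luminescence, normalized to 57 uM ketoconazole as full inhibition.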

Test [13] in a line: Confirmation and Secondary Assay for Modulators of Hemoglobin Beta Chain Splicing at IVS2 705 locus (AID 930; active = well fitted curve in the direction sought with a large enough effect; an effect the other way counts as inactive or inconclusive;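 also: HeLa cells stably expressing the EGFP-705 splicing reporter; GFP fluorescence per well restored by corrected splicing of the IVS2-705 intron in EGFP; % of control where 0% means no effect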). In short, it runs like this:
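Per-well GFP, captured at 1 x 8 µm resolution with 488 nm excitation, served as the read-out for HeLa EGFP-705 cells incubated 2 days with test compound versus DMSO.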

[14] abbreviates: measured here: cell count channel max response.
[15] abbreviates: measured here: lipid channel max response.

Sequence of 3',5'-cyclic-AMP phosphodiesterase 4B (Homo sapiens) (Q07343 whole entry, looked up): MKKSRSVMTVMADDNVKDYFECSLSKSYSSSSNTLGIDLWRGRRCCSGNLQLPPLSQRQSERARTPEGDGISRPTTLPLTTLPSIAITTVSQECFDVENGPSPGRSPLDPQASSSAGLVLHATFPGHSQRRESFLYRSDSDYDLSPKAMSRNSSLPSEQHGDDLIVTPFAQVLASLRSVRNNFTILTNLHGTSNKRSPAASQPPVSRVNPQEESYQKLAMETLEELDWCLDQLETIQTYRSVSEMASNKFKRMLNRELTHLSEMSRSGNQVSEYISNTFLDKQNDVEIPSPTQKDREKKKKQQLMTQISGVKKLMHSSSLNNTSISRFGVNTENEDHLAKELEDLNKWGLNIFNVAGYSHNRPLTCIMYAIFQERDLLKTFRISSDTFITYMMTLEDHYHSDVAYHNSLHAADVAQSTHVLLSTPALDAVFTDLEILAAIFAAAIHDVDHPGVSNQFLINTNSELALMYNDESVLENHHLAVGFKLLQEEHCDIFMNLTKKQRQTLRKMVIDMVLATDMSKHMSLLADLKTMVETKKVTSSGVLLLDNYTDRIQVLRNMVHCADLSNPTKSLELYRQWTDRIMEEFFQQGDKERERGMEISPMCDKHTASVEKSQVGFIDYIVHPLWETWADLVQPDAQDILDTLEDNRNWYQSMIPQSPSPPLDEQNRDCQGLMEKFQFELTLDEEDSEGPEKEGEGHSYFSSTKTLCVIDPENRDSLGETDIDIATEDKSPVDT
Sequence of Ubiquitin carboxyl-terminal hydrolase 1 (Homo sapiens) (O94782 whole entry, looked up): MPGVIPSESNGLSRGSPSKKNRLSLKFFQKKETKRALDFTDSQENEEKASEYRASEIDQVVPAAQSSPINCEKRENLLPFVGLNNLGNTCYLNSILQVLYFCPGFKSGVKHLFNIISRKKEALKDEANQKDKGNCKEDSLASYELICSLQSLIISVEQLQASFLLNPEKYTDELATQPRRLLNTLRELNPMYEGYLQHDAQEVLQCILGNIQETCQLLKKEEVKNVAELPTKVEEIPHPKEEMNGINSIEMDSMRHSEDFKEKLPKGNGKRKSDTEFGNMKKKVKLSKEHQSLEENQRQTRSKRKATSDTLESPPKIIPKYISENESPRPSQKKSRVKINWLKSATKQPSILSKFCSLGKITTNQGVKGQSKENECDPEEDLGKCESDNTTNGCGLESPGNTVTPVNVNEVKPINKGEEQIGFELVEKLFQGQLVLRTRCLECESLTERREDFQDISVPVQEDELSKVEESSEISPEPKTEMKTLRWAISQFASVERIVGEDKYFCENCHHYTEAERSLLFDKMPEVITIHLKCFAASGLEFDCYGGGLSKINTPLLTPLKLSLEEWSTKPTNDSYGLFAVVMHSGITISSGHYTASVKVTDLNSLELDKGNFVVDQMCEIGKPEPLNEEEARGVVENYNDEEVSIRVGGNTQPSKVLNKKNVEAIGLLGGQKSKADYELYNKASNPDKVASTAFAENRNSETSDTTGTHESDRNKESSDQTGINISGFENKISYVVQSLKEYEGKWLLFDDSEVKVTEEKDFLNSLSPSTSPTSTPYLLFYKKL
Sequence of Glucocorticoid receptor (Homo sapiens) (P04150 whole entry, looked up, the tested form may be a part): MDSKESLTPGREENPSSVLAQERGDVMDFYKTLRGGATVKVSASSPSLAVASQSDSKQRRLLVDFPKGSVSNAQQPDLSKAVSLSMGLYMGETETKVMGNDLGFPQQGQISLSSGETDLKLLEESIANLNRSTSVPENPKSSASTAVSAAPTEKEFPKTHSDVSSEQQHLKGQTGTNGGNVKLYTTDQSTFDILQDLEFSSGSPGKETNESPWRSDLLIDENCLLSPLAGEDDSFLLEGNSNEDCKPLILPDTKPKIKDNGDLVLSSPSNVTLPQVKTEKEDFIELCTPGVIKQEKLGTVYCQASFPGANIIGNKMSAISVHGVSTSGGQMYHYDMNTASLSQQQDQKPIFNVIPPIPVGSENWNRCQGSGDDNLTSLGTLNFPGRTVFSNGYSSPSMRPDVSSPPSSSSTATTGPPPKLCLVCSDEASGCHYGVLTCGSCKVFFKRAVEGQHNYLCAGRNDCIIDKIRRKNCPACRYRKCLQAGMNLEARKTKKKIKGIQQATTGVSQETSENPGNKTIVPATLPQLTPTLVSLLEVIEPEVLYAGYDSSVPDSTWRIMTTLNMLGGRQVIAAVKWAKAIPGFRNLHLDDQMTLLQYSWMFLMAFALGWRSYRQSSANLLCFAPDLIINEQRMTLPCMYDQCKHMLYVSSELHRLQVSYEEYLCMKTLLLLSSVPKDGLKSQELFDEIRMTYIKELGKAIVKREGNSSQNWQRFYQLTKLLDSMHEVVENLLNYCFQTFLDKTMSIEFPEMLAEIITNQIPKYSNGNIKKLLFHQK
Sequence of Cytochrome P450 3A4 (Homo sapiens) (P08684 whole entry, looked up): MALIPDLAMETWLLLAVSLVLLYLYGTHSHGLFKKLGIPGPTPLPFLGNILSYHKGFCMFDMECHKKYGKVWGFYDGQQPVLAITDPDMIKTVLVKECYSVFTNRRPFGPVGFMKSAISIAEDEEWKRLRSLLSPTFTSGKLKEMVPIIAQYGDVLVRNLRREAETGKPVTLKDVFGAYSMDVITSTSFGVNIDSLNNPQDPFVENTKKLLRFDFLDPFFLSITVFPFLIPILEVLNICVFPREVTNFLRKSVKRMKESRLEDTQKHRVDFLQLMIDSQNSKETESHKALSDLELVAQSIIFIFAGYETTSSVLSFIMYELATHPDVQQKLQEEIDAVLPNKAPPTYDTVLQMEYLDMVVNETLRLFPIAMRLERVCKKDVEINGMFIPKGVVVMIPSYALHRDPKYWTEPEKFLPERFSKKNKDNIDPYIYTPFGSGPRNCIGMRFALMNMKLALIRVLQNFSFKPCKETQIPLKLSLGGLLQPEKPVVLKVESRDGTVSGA
Sequence of Dual specificity protein kinase CLK4 (Homo sapiens) (Q9HAZ1 whole entry, looked up): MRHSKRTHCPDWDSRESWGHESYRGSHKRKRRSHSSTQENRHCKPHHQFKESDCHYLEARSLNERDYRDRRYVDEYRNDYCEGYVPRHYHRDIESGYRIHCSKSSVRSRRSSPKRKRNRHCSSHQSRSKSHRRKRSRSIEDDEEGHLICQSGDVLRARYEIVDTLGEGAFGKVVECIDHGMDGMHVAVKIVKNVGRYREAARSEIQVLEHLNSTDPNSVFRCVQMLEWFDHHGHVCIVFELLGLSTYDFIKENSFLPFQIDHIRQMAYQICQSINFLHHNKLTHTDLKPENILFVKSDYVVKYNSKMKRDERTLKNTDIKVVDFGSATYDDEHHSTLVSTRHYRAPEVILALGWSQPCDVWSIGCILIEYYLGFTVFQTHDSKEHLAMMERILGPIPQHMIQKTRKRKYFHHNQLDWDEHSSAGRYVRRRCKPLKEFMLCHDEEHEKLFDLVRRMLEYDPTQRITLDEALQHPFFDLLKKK
Sequence of Lysosomal acid glucosylceramidase (Homo sapiens) (P04062 whole entry, looked up): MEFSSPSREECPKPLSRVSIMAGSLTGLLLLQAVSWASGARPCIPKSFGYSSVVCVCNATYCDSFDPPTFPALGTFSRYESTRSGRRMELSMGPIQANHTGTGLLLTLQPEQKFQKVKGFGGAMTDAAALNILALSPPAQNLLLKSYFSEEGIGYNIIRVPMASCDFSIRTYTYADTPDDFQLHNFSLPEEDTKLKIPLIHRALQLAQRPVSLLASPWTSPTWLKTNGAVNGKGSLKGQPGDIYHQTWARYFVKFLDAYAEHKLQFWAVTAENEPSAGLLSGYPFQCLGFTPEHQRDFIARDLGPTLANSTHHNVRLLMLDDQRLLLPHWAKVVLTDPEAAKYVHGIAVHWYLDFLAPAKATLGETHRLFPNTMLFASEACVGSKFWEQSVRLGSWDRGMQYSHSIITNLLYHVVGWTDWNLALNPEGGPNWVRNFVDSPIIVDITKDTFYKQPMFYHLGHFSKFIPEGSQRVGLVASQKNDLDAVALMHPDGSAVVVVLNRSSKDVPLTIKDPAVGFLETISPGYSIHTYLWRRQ

As for `COC(=O)C1=CO[C@@H](C)[C@H]2CN3CCc4c([nH]c5ccccc45)[C@@H]3C[C@H]12`, the activity change, negative = inhibition is -20.4% [at 17.2 µM] (inactive) and -6.91% [at 17.2 µM] (inactive) in [1]; -3.19% [at 17.2 µM] (inactive) and -17.9% [at 17.2 µM] (inactive) in test [2]; -0.703% (inactive) and -0.794% (inactive) in [8] (at 25.7 µM (top of the series)). For the same compound, the activity, negative = inhibition in test [3] is 8.22% [at 17.2 µM] (inactive) and -4.95% [at 17.2 µM] (inactive). Moreover, the Potency in [4] and in test [5] was > 20.6 µM (inactive) each time. Moreover, the Potency entry in test [6], in test [7] and in test [9] was “inactive” in each case. The max response in [8] (setting [14]) is 3.91% and -17.6%; in test [8] (setting [15]), 2.39% and -19.1%.
As to `N#Cc1ccccc1-c1ccc2ncnc(NCc3cccs3)c2c1`, the Potency is > 11.4 µM (inactive) in [10], > 46 µM (inactive) in [4], > 46 µM (inactive) in [5] and 3.16 µM (active) in test [11]. Also, the activity change, negative = inhibition in [1] is -0.438% (inactive); in [2], 20.9% (inactive); in [8] (at 57.5 µM (top of the series)) it was 2.64% (inactive). In addition, in test [3], the activity, negative = inhibition was -2.46% (inactive). Also, the Potency entry in [6], in [7] and in [9] was “inactive” in each case. Further, the max response in test [8] (setting [14]) was 0.851%; in test [8] (setting [15]), -0.129%.
On to `CN1C(CC(=O)c2ccccc2)CCCC1CC(O)c1ccccc1` (stereo unspecified), for which the Potency result in [12] and in test [9] was “inactive” each time. Further, the call in [13] was inactive. Besides, the activity change, negative = inhibition in test [8] (at 57.5 µM (top of the series)) was -2.13% (inactive). Besides, the max response in [8] (setting [14]) amounted to 13%; in test [8] (setting [15]), 12.2%.
On to `C=CC(C)(O)CCC=C(C)C` (stereo unspecified), for which the Potency entry in test [6], in [12] and in [9] was “inactive” in each case. The activity change, negative = inhibition in test [8] (at 57.5 µM (top of the series)) is -9.56% (inactive). The max response was -17.5% in test [8] (setting [14]) and -25.1% in test [8] (setting [15]).
